Source: PubChem BioAssay AID651640 (Broad Institute, 2012)
In all, about 350,000 compounds went through this assay and about 6,000 (1.7%) were called active. Roughly 5% stayed inconclusive and do not appear here. The sample as a whole holds a higher share of actives than the screen did. Unmarked numbers belong to inactive results. No stated cut-off is given here; in the data, active means CPE inhibition above about 20% (passing the limit was not always enough); inconclusive means no clear call, values can overlap the other calls; tested in BHK-21 cells.

Experiment: protection of cells from dengue 2 killing – plate reader, single concentration, primary screen (AID 651640);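 further: 0% = median of neutral control wells and 100% = median of positive control wells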
Settings: DENV2-infected cells, cytopathic effect rescue, at 9.99 µM, active compounds read high
With `COc1ccc(NC(=O)Nc2ccc3c(c2)OC[C@@H](C)NC[C@@H](C)[C@H](OC)CN(C)C3=O)cc1` the CPE inhibition was -3.84%.
In the case of `COc1cccc(-c2ccc3n(c2=O)C[C@@H]2[C@@H](CO)[C@H](C(=O)NCC4CC4)N(C(=O)NC(C)C)[C@H]32)c1`, the CPE inhibition is reported as 13.2%.
`CC/C=C/C(=O)N1CC2(CC(c3cccc(NC(=O)CC)c3)=NO2)C[C@H]1C(N)=O` (some centres not stated) gave a CPE inhibition of -7.83%.
Work on `COc1ccc(S(=O)(=O)N[C@H]2C=C[C@@H](CC(=O)O)O[C@@H]2CO)cc1` yielded a CPE inhibition of -1.75%.
Molecule `O=C(c1ccccc1)N1C[C@H]2[C@@H](c3ccccc31)[C@H](CO)N2Cc1ccccc1F` has a CPE inhibition of -4.2%.
With `C[C@H](CO)N1C[C@H](C)[C@@H](CN(C)Cc2ccc3c(c2)OCO3)Oc2ccc(NC(=O)Nc3ccc(F)cc3)cc2C1=O` the CPE inhibition was -6.58%.
With `COc1ccc(S(=O)(=O)N(C)C[C@H]2OCCCC[C@H](C)Oc3ccc(NC(=O)Nc4ccc5c(c4)OCO5)cc3C(=O)N([C@@H](C)CO)C[C@@H]2C)cc1` the CPE inhibition was -7.54%.
Work on `C[C@@H]1CN([C@H](C)CO)C(=O)c2cc(NS(=O)(=O)c3ccc(F)cc3)ccc2O[C@H]1CN(C)Cc1ccncc1` yielded a CPE inhibition of -0.549%.
With `CS(=O)(=O)N1[C@H](C#N)[C@H](c2ccc(C#CC3CCCC3)cc2)[C@H]1CO` the CPE inhibition was 28.9% (active).
`CC(C)c1nc2cc(C(=O)NC(C)c3cnn(C)c3)ccc2o1` (configuration not stated) showed a CPE inhibition of 1.88%.
In the case of `CCCc1nc2ccccc2n1C(C)C(=O)NC(C)(C)C` (configuration not stated), the CPE inhibition is reported as 34.6% (active).
For `O=C(C[C@H]1CC[C@H]2[C@@H](COC[C@@H](O)CN2S(=O)(=O)c2ccc(Cl)cc2)O1)NCCN1CCCCC1`, the CPE inhibition was 23.7% (active).
With `COCC(=O)N(C)C[C@H]1Oc2cc(C#CC(C)C)ccc2S(=O)(=O)N([C@H](C)CO)C[C@@H]1C` the CPE inhibition was -1.85%.
For `COc1ccc(NC(=O)N(C)C[C@H]2OCCCC[C@@H](C)Oc3ccc(NS(=O)(=O)c4ccc(F)cc4)cc3C(=O)N([C@H](C)CO)C[C@H]2C)cc1`, the CPE inhibition was 10.2%.
Work on `O=C(NC(=S)Nc1ccc(Br)cc1F)C1CCCCC1` yielded a CPE inhibition of -4%.
For `COCC(=O)N(C)C[C@@H]1Oc2ncc(C#C[C@H](C)O)cc2C(=O)N([C@@H](C)CO)C[C@@H]1C`, the CPE inhibition was -2.59%.
In the case of `O=C(Nc1ccc2c(c1)[C@@H]1C[C@H](CC(=O)N3CCOCC3)O[C@@H](CO)[C@@H]1O2)C1CCOCC1`, the CPE inhibition is reported as 14.6%.
For `O=C(CCC(=O)c1ccccc1)NCc1cccc(C(F)(F)F)c1`, the CPE inhibition was -5.25%.
In the case of `C[C@@H]1CN([C@@H](C)CO)C(=O)c2cccc(NC(=O)CCCCCC(=O)Nc3ccccc3N)c2O[C@H]1CN(C)C(=O)Nc1cccc2ccccc12`, the CPE inhibition is reported as 20.8% (active).
Molecule `O=C(CN1CCOCC1)N1CCCCN2[C@H](CO)[C@H](c3ccc(-c4ccccc4)cc3)[C@@H]2C1` has a CPE inhibition of 6.44%.
`Cc1ccc(S(=O)(=O)N[C@H]2CC[C@@H](CC(=O)NCc3ccc(Cl)c(Cl)c3)O[C@H]2CO)cc1` gave a CPE inhibition of -6.75%.
In the case of `O=C(c1ccccn1)N1CC2(C1)[C@@H](c1ccccc1)[C@@H](CO)N2C(=O)C1CCCCC1`, the CPE inhibition is reported as 4.48%.
For `CO[C@H]1CN(C)C(=O)c2cc(NS(C)(=O)=O)ccc2OC[C@H](C)N(C(=O)C2CCCC2)C[C@H]1C`, the CPE inhibition was -6.55%.
Work on `COc1ccc(-c2cc(NC=O)c3ncc(-c4ccccc4)n3c2)cc1OC` yielded a CPE inhibition of 8.91%.
In the case of `C[C@@H]1CN([C@H](C)CO)C(=O)c2cc(-c3cccc(C#N)c3)cnc2O[C@H]1CN(C)C(=O)C1CCC1`, the CPE inhibition is reported as 27.5% (active).
In the case of `C[C@@H]1CN([C@H](C)CO)C(=O)c2cc(NC(=O)C3CCCCC3)ccc2O[C@@H]1CN(C)CC1CCCCC1`, the CPE inhibition is reported as 22.8% (active).
For `C[C@H]1CN([C@@H](C)CO)C(=O)c2cccc(NC(=O)C3CCCCC3)c2O[C@H]1CN(C)C(=O)NC1CCCCC1`, the CPE inhibition was 1.03%.
`CO[C@@H]1CN(C)C(=O)c2cc(NC(C)=O)ccc2OC[C@H](C)N(C(=O)Cc2ccccn2)C[C@@H]1C` gave a CPE inhibition of -0.178%.
`CO[C@H]1CN(C)C(=O)c2ccc(NS(C)(=O)=O)cc2OC[C@H](C)N(C(=O)C2CCC2)C[C@H]1C` gave a CPE inhibition of -2.45%.
With `C[C@@H]1CN([C@@H](C)CO)C(=O)Cc2cc(NC(=O)C3CCCCC3)ccc2O[C@@H]1CN(C)C(=O)Nc1ccc(C(F)(F)F)cc1` the CPE inhibition was 2.75%.
Molecule `CCOC(=O)NNc1cc(C(F)(F)F)ccn1` has a CPE inhibition of -1.25%.
With `C[C@H](CO)N1C[C@H](C)[C@H](CN(C)C(=O)NC2CCCCC2)Oc2c(NC(=O)C3CC3)cccc2C1=O` the CPE inhibition was 20.6% (active).
Work on `O=C(C[C@@H]1CC[C@H](NC(=O)Cc2ccccn2)[C@H](CO)O1)NCCc1ccncc1` yielded a CPE inhibition of 1.65%.
